In the supplement of paper PMC6555819:

Experiments:
Test in all cases: PBM binding z-score (relative to random genomic background probes); higher = stronger binding; sequences stand for … in GC…GCGATTGACAGCGTAGAATGAAGG
[1] = tested on: RARb homodimer (NR concentration 270 nM)
Procedure, shortened: (§1)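 Ligand-free nuclear receptor dimers were bound for 1 h to custom Agilent 4×180K protein-binding microarrays. Detection used antibodies against each partner (one per run). Binding z-scores rest on regression-normalized fluorescence, with random background probes as the reference.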

[2] = tested on: RARg:RXRa (NR concentration 270 nM, RXRa partner concentration 90 nM)
Procedure, shortened: as §1

[3] = tested on: RARg homodimer (NR concentration 270 nM)
Procedure, shortened: as §1

[4] = tested on: RXRa DBDmut IVT, anti-RXR (DBD mutation: RXRa K156A/R161A, NR concentration 90 nM)
Procedure, shortened: as §1

[5] = tested on: RXRa homodimer (NR concentration 180 nM)
Procedure, shortened: as §1

[6] = tested on: THRa:RXRa (NR concentration 90 nM, RXRa partner concentration 90 nM)
Procedure, shortened: as §1

[7] = tested on: THRa homodimer (NR concentration 90 nM)
Procedure, shortened: as §1

[8] = tested on: VDR homodimer (NR concentration 270 nM)
Procedure, shortened: as §1

Sequence	PBM binding z-score [1]	PBM binding z-score [2]	PBM binding z-score [3]	PBM binding z-score [4]	PBM binding z-score [5]	PBM binding z-score [6]	PBM binding z-score [7]	PBM binding z-score [8]
TCTTGTAGAGCAACAGGAGGTTAAGAAAGATCGA	0.136	0.269	0.0354	0.0247	0.479	0.705	-0.732	-0.241
ATCCAAAGGTCGACGAGGTGAGTATACACCGTTT	3.09	4.27	4.1	1.22	4.44	3.66	1.12	0.772
AATAGTTGGTCAGCTGAGGTCACACACAATTCGG	4.34	4.25	4.37	1.48	4.26	4.94	5.21	3.62
GCGACTGGGGCATCAGCACGTTACCATAACTTAA	0.000503	0.0207	0.311	0.239	0.0852	-0.219	-0.089	-0.335
GCTGCTAGGTCAGGTTGGTCATCTAACGGGTACG	2.84	2.81	3.9	0.588	1.18	1.94	0.942	0.689
GGAACGAGGGCATCCGAGTTGATAGCATGGCGAT	0.756	1.28	1.71	2.26	0.974	3.08	-0.359	2.33
ATCGAAAGGTCGAGGTGAGTACAGAGAAAGGGAA	2.93	4.39	4.17	0.83	3.89	3.1	0.817	1.13
TCATATAGGTAAACGTGAAAGTCGAACGATATGA	-0.329	0.415	0.326	0.8	0.894	-0.0868	-0.279	-0.33
TCTTGTGGATCAAAGGTTAAGAAAGCCGAAGCCT	1.42	1.5	0.798	0.751	3.43	1.47	-0.309	-0.0408
CCTAGTTGGTCAGGAGGACACACACCGGATATGA	1.58	1.2	1.73	-0.252	0.276	1.28	1.43	0.975
GGAAGGAGGGCAAAGTTGATAGCATCTGTCGACG	1.91	2.07	1.55	1.37	1.89	1.04	0.664	1.44
TAGCCTAGGTCAGTTCGGGCCAGTATACGCTATA	2.51	2.29	3.3	0.0401	0.716	4.04	0.352	0.242
AGAAAGAGGTTACCAAAGATCAGGGAAACGCTTG	1.03	2.51	1.84	0.282	3.17	1.91	-0.577	-0.0812
ACTTACGGGTCAACGAGGTTATAGCGCGCGTATA	3.76	5.67	5.32	2.92	6.24	4.09	0.869	4.01
